This passage reports Potency and max response results from PubChem BioAssay (Tox21).

Records with an inconclusive call do not appear. Values without a mark were called inactive. Calls of active or inactive are those of the source. Calls come from the whole dose curve; as a rule, active = well fitted curve in the direction sought with a large enough effect in the repeat runs; inconclusive = weak or mixed curves; inactive = no such curve, though single readings can be large; an effect the other way counts as inactive or inconclusive.

A short description of experiment [1]: A CellTox Green Cytotoxicity Assay to monitor cytotoxicity in HEK293 cells - 40 hour (AID 1224871). Note: nearly all actives have a fitted effect of over 45% in size. Note: potency is the fitted concentration of half-maximal effect. A digest of the protocol: (§1)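 Nonlytic real-time cytotoxicity: HEK293 + CellTox Green reagent plated, 5 h preincubation, pintool compound addition (23 nL in DMSO), 37 C for 40 h, fluorescence measured at successive time points.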
Experiment [2] can be described thus: qHTS RealTime-Glo MT Cell Viability Assay in HEK293 cells - 16 hour (AID 1224872). Note: nearly all actives have a fitted effect of over 50% in size. Note: potency is the fitted concentration of half-maximal effect. A digest of the protocol:
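Assay medium contained NanoLuc luciferase plus cell-permeant prosubstrate, added with HEK293 cells at 600 cells/well. After 5 h at 37 C/5% CO2 compounds were added; plates stayed at 37 C for 40 h with serial luminescence reads.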

A short description of experiment [3]: qHTS RealTime-Glo MT Cell Viability Assay in HepG2 cells - 8 hour (AID 1224873). Note: nearly all actives have a fitted effect of over 55% in size. Note: potency is the fitted concentration of half-maximal effect. In outline:
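HepG2 cells mixed with RealTime-Glo MT reagents (NanoLuc plus cell-permeant prosubstrate) were seeded at 600 cells/well, incubated 5 h at 37 C/5% CO2, then pinned with compounds in DMSO; nonlytic luminescence tracked viability during 40 h treatment.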

The nature of experiment [4]: qHTS RealTime-Glo MT Cell Viability Assay in HEK293 cells - 40 hour (AID 1224874). Note: nearly all actives have a fitted effect of over 50% in size. Note: potency is the fitted concentration of half-maximal effect. The settings on record: RealTime-Glo luminescence; max response: stronger effect = lower value. In outline:
(§2)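 Cells were seeded together with NanoLuc luciferase and a prosubstrate that viable cells reduce to a luciferase substrate. After a 5 h incubation at 37 C/5% CO2, compounds were added and luminescence was measured repeatedly during 40 h of treatment.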

The nature of experiment [5]: A CellTox Green Cytotoxicity Assay to monitor cytotoxicity in HepG2 cells - 16 hour (AID 1224876). Note: nearly all actives have a fitted effect of over 45% in size. Note: potency is the fitted concentration of half-maximal effect. A digest of the protocol:
(§3)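 Read-out is fluorescence of a cyanine dye excluded from live cells that stains DNA of dead HepG2 cells, with signal proportional to cytotoxicity. Plates were read at 0, 8, 16, 24, 32 and 40 h after compound addition.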

Experiment [6] in a line: qHTS RealTime-Glo MT Cell Viability Assay in HepG2 cells - 32 hour (AID 1224877). Note: nearly all actives have a fitted effect of over 55% in size. Note: potency is the fitted concentration of half-maximal effect. In outline: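 qHTS, HepG2, 600 cells/well, RealTime-Glo (NanoLuc + prosubstrate) added with cells; 5 h preincubation; DMSO compound addition; 37 C; luminescence at 0/8/16/24/32/40 h.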
On the technique in general: Quantitative high-throughput screening tests each substance at several concentrations.

The nature of experiment [7]: A CellTox Green Cytotoxicity Assay to monitor cytotoxicity in HepG2 cells - 24 hour (AID 1224878). Note: nearly all actives have a fitted effect of over 45% in size. Note: potency is the fitted concentration of half-maximal effect. A digest of the protocol: as §3
Experiment [8] is described as follows: A CellTox Green Cytotoxicity Assay to monitor cytotoxicity in HepG2 cells - 40 hour (AID 1224879). Note: nearly all actives have a fitted effect of over 40% in size. Note: potency is the fitted concentration of half-maximal effect. A digest of the protocol: as §3
Experiment [9] is described as follows: A CellTox Green Cytotoxicity Assay to monitor cytotoxicity in HEK293 cells - 24 hour (AID 1224875). Note: nearly all actives have a fitted effect of over 45% in size. Note: potency is the fitted concentration of half-maximal effect. A digest of the protocol: as §1
A short description of experiment [10]: qHTS RealTime-Glo MT Cell Viability Assay in HEK293 cells - 0 hour (AID 1224880). In outline:
as §2
% is set by controls: 0 for no effect and ±100 for the full control effect.

For the compound `OCCN1CCN(CCCN2c3ccccc3Sc3ccc(Cl)cc32)CC1`, the Potency in experiment [1] is 26.8 µM (active); in experiment [2], 23.9 µM (active); in experiment [3] it was 23.9 µM (active); in experiment [4], 23.9 µM (active); in [5] it was 21.3 µM (active); in experiment [6], 23.9 µM (active). The Potency in experiment [7] is 15.1 µM (active); in experiment [8] it was 19 µM (active).
In the case of `O=[N+]([O-])c1cc(C2CCCCC2)c(O)c([N+](=O)[O-])c1`, the Potency entry in experiment [1], in [9] and in [5] was “inactive” in each case. In addition, the Potency in experiment [2] was 27.5 µM (active); in experiment [4], 12.3 µM (active).
In the case of `O=C(O)c1ccc(OCCCOc2ccc(C(=O)O)cc2)cc1`, the Potency entry in experiment [1], in [2], in [3], in experiment [9], in experiment [5] and in experiment [6] was “inactive” throughout. Besides, the Potency entry in [7], in experiment [8] and in [10] was “inactive” each time. In experiment [4], the max response was 1.73%.
Turning to `Cc1cscn1`, the Potency result in experiment [1], in experiment [2], in experiment [3], in experiment [9], in [5] and in experiment [6] was “inactive” each time. For the same compound, the Potency result in experiment [7], in experiment [8] and in experiment [10] was “inactive” in each case. In [4], the max response is 11.3%.
In the case of `CCn1cc(C(=O)O)c(=O)c2cc(F)c(N3CCNCC3)cc21`, the Potency result in experiment [1], in experiment [2], in experiment [3], in experiment [9], in [5] and in experiment [6] was “inactive” each time. For the same compound, the Potency result in experiment [7], in experiment [8] and in [10] was “inactive” each time. The max response in [4] was 11.4%.
Consider `O=C1c2ccccc2C(=O)C1c1nc2ccccc2c(Br)c1O`, for which the Potency result in [1], in experiment [2], in experiment [3], in experiment [9], in [6] and in [10] was “inactive” throughout. In [4], the max response is 21.2%. The Potency in experiment [8] was 4.9 µM (active).
With `Oc1c(I)cc(I)c2cccnc12`, the Potency entry in experiment [1], in [2], in experiment [3], in [9], in [5] and in experiment [6] was “inactive” in each case. For the same compound, the Potency entry in experiment [7], in experiment [8] and in experiment [10] was “inactive” throughout.
With `CCC(=O)C1CC(C(C)C)CC=C1C` (configuration not stated), the Potency entry in experiment [1], in experiment [2], in experiment [3], in [9], in experiment [6] and in experiment [7] was “inactive” each time. Further, the Potency entry in experiment [8] and in experiment [10] was “inactive” in each case. Also, the max response in experiment [4] was 9.7%.
Turning to `C[C@H]1c2cccc(O)c2C(O)=C2C(=O)[C@]3(O)C(O)=C(C(N)=O)C(=O)[C@@H](N(C)C)[C@@H]3[C@@H](O)[C@@H]21`, the Potency result in [1], in experiment [2], in experiment [3], in experiment [9], in [5] and in experiment [6] was “inactive” in each case. Moreover, the Potency result in [7], in [8] and in experiment [10] was “inactive” throughout. Moreover, the max response in experiment [4] was 0.751%.
Regarding `c1ccc2sc(SN(C3CCCCC3)C3CCCCC3)nc2c1`, the Potency entry in experiment [1], in experiment [2], in [3], in [9], in [5] and in experiment [6] was “inactive” throughout. Besides, the Potency entry in [7], in experiment [8] and in [10] was “inactive” in each case. In addition, the max response in [4] is 3.85%.
For `COc1cc(N)c(Cl)cc1C(=O)NC1CCN(CCCOc2ccc(F)cc2)CC1OC` (configuration not stated), the Potency result in experiment [1], in experiment [3], in [9], in experiment [5], in experiment [6] and in experiment [7] was “inactive” throughout. The Potency result in experiment [10] is “inactive”. For the same compound, the Potency in [2] was 2.39 µM (active); in experiment [4], 3.01 µM (active).
Turning to `CCOC(=O)c1ccc(O)c(O)c1`, the Potency result in experiment [1], in experiment [2], in experiment [3], in experiment [9], in [6] and in [7] was “inactive” throughout. For the same compound, the Potency result in experiment [8] and in experiment [10] was “inactive” throughout. For the same compound, the max response in [4] is -21.6%.
Turning to `O=C1c2ccccc2C(=O)C1(O)O`, the Potency result in [1], in [2], in experiment [3], in [9], in experiment [5] and in experiment [6] was “inactive” in each case. Also, the Potency entry in experiment [7] and in experiment [10] was “inactive” each time. Moreover, the max response in experiment [4] was -22.4%.
On to `CCOc1ccc(Cc2nccc3cc(OCC)c(OCC)cc23)cc1OCC`, for which the Potency entry in [1], in experiment [9], in experiment [5], in experiment [7] and in [10] was “inactive” throughout. Further, the Potency was 9.52 µM (active) in [2], 12 µM (active) in experiment [3], 5.35 µM (active) in experiment [4] and 7.56 µM (active) in experiment [8].
For the compound `CCCCOc1ccc(OCCCN2CCOCC2)cc1`, the Potency entry in [1], in [2], in experiment [3], in experiment [9], in experiment [5] and in experiment [6] was “inactive” in each case. The Potency result in experiment [7], in [8] and in experiment [10] was “inactive” in each case. In experiment [4], the max response was -27.6%.
Consider `COc1cc(Nc2c(C#N)cnc3cc(OCCCN4CCN(C)CC4)c(OC)cc23)c(Cl)cc1Cl`, for which the Potency is 21.3 µM (active) in experiment [1]; 19 µM (active) in experiment [2]; 7.56 µM (active) in experiment [4]; 21.3 µM (active) in experiment [9]; 23.9 µM (active) in [5]; 21.3 µM (active) in [6]. The results for the Potency in experiment [7] and in experiment [8] were 16.9 µM (active) and 9.52 µM (active), respectively. In addition, the Potency result in experiment [10] is “inactive”.
Consider `OCCOCC#CCOCCO`, for which the Potency entry in experiment [1], in experiment [2], in [3], in [9], in experiment [5] and in experiment [6] was “inactive” each time. Moreover, the Potency result in [7], in experiment [8] and in experiment [10] was “inactive” throughout. Moreover, in [4], the max response was 7.98%.
Turning to `CCOc1ccccc1O[C@H](c1ccccc1)[C@H]1CNCCO1`, the Potency result in experiment [1], in experiment [2], in [3], in [9], in [5] and in experiment [6] was “inactive” throughout. Further, the Potency result in experiment [7] and in experiment [10] was “inactive” throughout. In addition, in experiment [4], the max response was 1.67%.
As to `Nc1nc2ccc([N+](=O)[O-])cc2s1`, the Potency entry in experiment [1], in experiment [2], in [3], in [9], in [6] and in experiment [10] was “inactive” in each case. The figures for the Potency in experiment [5], in experiment [7] and in [8] were 49 µM (active), 43.6 µM (active) and 43.6 µM (active), respectively.
